E coli growth-1: bacterial growth inhibition, counter-screen for AddAB inhibitors. E. coli V3065 growth, OD600 absorbance, 18 h. inhibition, % at 11.9 µM. actives 0.27% (n = 330,000). AID 449728;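 active = inhibition above the campaign's mean inhibition across all tested compounds plus 3 SD, cut at about 9.9% in these data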;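 note: uninfected addAB+ strain grown without phage in ampicillin broth; 0% = DMSO wells and 100% = ciprofloxacin 0.95 µg/ml wells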
phage Ecoli inh: E. coli growth loss with phage present; AID 651602; actives 0.26% (n = 360,000); inhibition, % at 11.9 µM; growth absorbance; in the data active = inhibition above about 11%
E coli growth-2: inhibitors of Escherichia coli growth; actives 0.21% (n = 330,000); OD600 absorbance (concentration not given with the values); OD600, 23 h; active compounds read low; AID 1053175;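 active = OD600 absorbance below the run mean of sample wells minus 3.6 SD, in any replicate, cut at about 0.56 in these data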
Tat transport: E. coli Tat transport inhibition | E. coli MC4100 TorA-mCherry Tat export, fluorescence | inhibition, % at 10 µM | actives 0.036% (n = 340,000) | AID 488895;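 active = mean replicate inhibition at least 50% and at least half of replicates individually reaching 50%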;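 note: exported cargo escapes ClpAP degradation while cytoplasmic cargo is degraded and loses fluorescence; 0% = median of neutral control wells and 100% = median of NaSCN control wells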
AddAB inh: less growth of phage-infected E. coli with AddAB; AID 435030; E. coli expressing H. pylori AddAB, absorbance growth; actives 0.29% (n = 330,000); inhibition, % at 11.9 µM; in the data active = inhibition above about 12%;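 note: 0% = vehicle wells of infected cells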
AI-2 QS mod: modulates the Vibrio harveyi AI-2 quorum sensing system. Vibrio harveyi JMH597 AI-2 luminescence/OD600 ratio, 9 h; active compounds read low; strain lacks LuxN and CqsS sensors; 0 = neutral-control median. activity change, % at 7.5 µM. actives 0.4% (n = 300,000). AID 2094; in the data active = activity change below about -75%, passing the limit was not always enough;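 note: luminescence divided by OD600 gain over 9 h not by final OD600 alone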
RecBCD conf: confirmation: growth loss of phage-infected RecBCD+ E. coli (RecBCD inhibitor screen). shares compounds with phage Ecoli inh. actives 45% (n = 890). AID 651982. E. coli V66 + T4 2- phage, growth OD. inhibition, % at 11.9 µM;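 active = mean inhibition over triplicates exceeding the hit threshold derived in the original primary screen, cut at about 11% in these data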
Ecoli viability: bacterial viability inhibition counter-screen for RecBCD; shares compounds with phage Ecoli inh; E. coli viability, absorbance (OD) growth; inhibition, % at 11.9 µM; actives 29% (n = 890); AID 651983; in the data active = inhibition above about 20%;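 note: E. coli strain V66 grown with compound alone and no phage infection; 0% = bacteria with DMSO vehicle only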
AddAB counter: growth loss of phage-infected AddAB E. coli, RecBCD counter-screen. shares compounds with phage Ecoli inh. E. coli expressing H. pylori AddAB + T4 phage, OD growth; gene 2 mutant T4, recBCD-deleted host. inhibition, % at 11.9 µM. actives 45% (n = 890). AID 651984;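 active = mean inhibition above the solvent-only control wells' mean plus 3 SD, cut at about 22% in these data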;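 note: higher means less bacterial growth from phage killing when AddAB is blocked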
* = called active by the depositor; . = no result given; ! = not confirmed by another sample. Rows were chosen to be rich in hits. Some 0.79% of all compounds tested hit in one or more screens of this group.

SMILES | E coli growth-1 | phage Ecoli inh | E coli growth-2 | Tat transport | AddAB inh | AI-2 QS mod | RecBCD conf | Ecoli viability | AddAB counter
O=C(C1=CC(c2coc3ccccc3c2=O)CC(OCc2ccc(CO)cc2)O1)N1CCN(Cc2ccc3c(c2)OCO3)CC1 (configuration not stated) | . | . | 0.68 | . | . | . | . | . | .
O=C(Cc1ccccc1)NN=Cc1ccc(S(=O)(=O)O)o1 | . | . | 0.63 | . | . | . | . | . | .
CC#CCN1c2ccccc2[C@]23CC(C(=O)OC)N(C(=O)NCCBr)C2=NC(C(=O)OC)=C(C(=O)OC)C13 (some centres not stated) | . | . | 0.71 | . | . | . | . | . | .
O=C(COc1ccccc1)N/N=C/c1ccc([N+](=O)[O-])o1 | 9.8* | 12* | . | -1 | 10 | -20 | 8 | 7 | 31*
CCCn1c(SCC(=O)NC2CCCC2)nnc1-c1ccccn1 | 0 | 38* | 0.67 | -3 | -1 | -7 | -2 | -1 | 3
Cc1onc(-c2ccccc2)c1C(=O)NN=Cc1cc(Cl)cc(Cl)c1O | . | 11* | . | . | . | . | -1 | 1 | 2
Nc1nc(Sc2ccc([N+](=O)[O-])c3nonc23)c2[nH]cnc2n1 | . | 39* | . | -5 | . | . | 44* | 51* | 68*
Nc1ccc(Cn2ccc3c4c(N)nc(N)nc4ccc32)cc1 | . | 100* | . | 17 | . | . | 103* | 105* | 105*
CCC(=O)Nc1ccc(CCC(=O)N2CCCC2)cc1 | 0 | 24* | 0.66 | 3 | 2 | -14 | -2 | -3 | 0
CC(Oc1ccc(Cl)cc1)C(=O)NCCN1C(=O)SC(=Cc2cccnc2)C1=O (configuration not stated) | . | . | 0.68 | . | . | . | . | . | .
COc1cc(C=NNC(=O)c2ccc(C)nc2)cc([N+](=O)[O-])c1O | . | . | 0.68 | . | . | . | . | . | .
CN(C)c1ccc(Nc2nc(N)c3ccccc3n2)cc1 | 4 | 2 | . | -4 | 1 | 6 | . | . | .
FC(F)(F)c1cccc(NC(=S)NCc2ccccc2)c1 | 7 | 12* | 0.56 | 0 | 9 | -42 | 5 | 7 | 7
COc1ccc(C=NNC(=O)Cn2cnc3ccccc3c2=O)cc1 | . | . | 0.67 | . | . | . | . | . | .
O=C(Nc1ccccc1)Nc1cccc(C(F)(F)F)c1 | 7 | 11* | 0.62 | 1 | 9 | 12 | 6 | 6 | 7
COC(=O)c1ccc(NC(=O)Nc2cccc(F)c2)cc1 | 6 | 12* | 0.6 | 0 | 9 | 8 | 4 | 4 | 0
CC(=O)Nc1ccc(Sc2ccc([N+](=O)[O-])o2)cc1 | . | 21* | 0.55 | -22 | . | . | 15* | 17 | 72*
O=C(CNC(=O)c1ccncc1)NN=Cc1ccc(Br)cc1 | . | . | 0.66 | . | . | . | . | . | .
CCN(CC)S(=O)(=O)c1cccc(NC(=O)COC(=O)c2cc(C)oc2C)c1 | -1 | 1 | 0.72 | 2 | 0 | 11 | . | . | .
COc1ccccc1C(=O)NC(CCSC)C(=O)NNC(=O)c1ccccc1O (configuration not stated) | 7 | 12* | 0.63 | 3 | 10 | . | 3 | 1 | 6
CCN1CCN(c2ccc(S(=O)(=O)N3CCCCC3)cc2NC(=O)c2ccc([N+](=O)[O-])o2)CC1 | -1 | 3 | 0.63 | 15 | 4 | 9 | . | . | .
O=C(NN=Cc1cccn1-c1ccccc1)c1ccncc1 | . | . | 0.66 | . | . | . | . | . | .

Screening results deposited in PubChem BioAssay by several laboratories.
